RGS4 inh: human RGS4 inhibition; Transcreener GDP fluorescence polarization, RGS4-accelerated GTP hydrolysis; Potency, µM (highest dose often 114 µM), usual class: inhibitors; 390,000 compounds, 0.039% hits; AID 504845; further: nearly all actives have a fitted effect of over 75% in size
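MLSMR compounds (23 nl, pin-transferred) preincubated 10 min at room temperature with a 500nM (2x) first reagent, then RGS4 at 900nM (2x) plus Transcreener GDP mix added; fluorescence polarization (620/688 nm) read before and after 90 min at 30 °C.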
USP2a block: USP2a (human) protease inhibition; O75604; USP2 core, Ub-CHOP2 coupled fluorogenic reporter, 485/531; Potency, µM (titrated, usually from 38.3 µM), actives largely listed as inhibitors; 330,000 compounds, 0.01% hits; AID 463254
Target sequence (O75604 whole entry, looked up): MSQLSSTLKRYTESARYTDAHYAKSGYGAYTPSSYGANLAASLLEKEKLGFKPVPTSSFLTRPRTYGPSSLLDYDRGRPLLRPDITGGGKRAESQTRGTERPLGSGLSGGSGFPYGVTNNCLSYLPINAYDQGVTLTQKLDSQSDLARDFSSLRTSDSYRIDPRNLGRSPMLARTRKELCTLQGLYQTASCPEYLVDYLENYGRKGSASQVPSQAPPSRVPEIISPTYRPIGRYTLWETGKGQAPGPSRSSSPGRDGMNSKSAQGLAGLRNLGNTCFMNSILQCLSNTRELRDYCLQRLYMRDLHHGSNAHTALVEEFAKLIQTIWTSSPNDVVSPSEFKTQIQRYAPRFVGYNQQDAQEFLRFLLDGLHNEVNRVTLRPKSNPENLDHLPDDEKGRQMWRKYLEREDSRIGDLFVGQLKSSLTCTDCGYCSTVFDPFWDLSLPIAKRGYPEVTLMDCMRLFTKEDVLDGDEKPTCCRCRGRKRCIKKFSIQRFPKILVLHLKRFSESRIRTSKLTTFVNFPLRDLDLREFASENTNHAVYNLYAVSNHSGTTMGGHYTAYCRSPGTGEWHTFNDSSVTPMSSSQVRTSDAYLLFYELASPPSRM
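Cell-free coupled assay: 10nM USP2 core preincubated 30min RT with compound in Tris-HCl pH 8.0/CaCl2/CHAPS buffer, then 25nM Ub-CHOP2 and 25nM reporter substrate; fluorescence (Ex 485/Em 531) read after 60min RT, normalized to NEM inhibition, concentration-response curves fitted.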
GCN5L2 inh: inhibitors of human GCN5L2 histone acetyltransferase; Q92830; GCN5L2 HAT assay, ThioGlo1 CoA-SH fluorescence; Potency, µM (highest dose often 58.9 µM), usual class: inhibitors; 390,000 compounds, 0.21% hits
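Preincubate 20nM GCN5L2 with compound 15 min, RT → add 50uM ThioGlo1 + 75uM H3(1-25) + 70uM acetyl-CoA → read fluorescence 0 and 20 min. Primary qHTS; fluorescent artifacts likely.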
uPA generation: cell surface uPA generation inhibition | AID 540303 | 330,000 compounds, 0.31% hits | cell surface uPA generation assay, qHTS | Potency, µM (highest dose often 38.3 µM), usual class: inhibitors; active means well fitted inhibition curve with a large enough effect; inconclusive means small, poorly fitted or top-dose-only effect; inactive means no such curve, though single readings can be large or run the other way; tested in mouse RAW 264.7 cells; further: nearly all actives have a fitted effect of over 55% in size
Chronic BCR inh: chronic active BCR signaling inhibition | 340,000 compounds, 0.05% hits | Potency, µM (titrated, usually from 46.1 µM), most hits filed as inhibitors | ABC-DLBCL IkBa-CBG/CBR reporter, luminescence ratio, 4 h; active means well fitted inhibition curve with a large enough effect in the signal ratio, with a control signal flat, not every such curve was filed as active; inconclusive means small, poorly fitted or top-dose-only effect, or effect the other way, or a change in a side signal; the % refers to the signal ratio
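TMD8 human ABC-DLBCL cells with doxycycline-inducible IκBα–green luciferase fusion and unfused red luciferase, in 0.5% FBS medium; compounds up to 46 uM, 4 h at 37C. Green/red luminescence ratio, filter-overlap corrected, fitted to concentration-response curves.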
Eya2 inh: Eya2 (human) phosphatase inhibition; recombinant Eya2, OMFP fluorescence dephosphorylation (OMFP is methylfluorescein phosphate); 330,000 compounds, 0.006% hits; AID 488837; Potency, µM (doses to about 76.9 µM), most hits filed as inhibitors
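Eya2 protein (added as 0.2 uM solution) was preincubated with compound for 10 min at ambient temperature in 50 mM HEPES pH 7.5, 50 mM NaCl, 5 uM MgCl2, 0.05% BSA, 1 mM DTT. OMFP (added at 50 uM) then reacted 10 min; fluorescence read at 485/525 nm.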
Hits are given with their value; . = inactive; ? = inconclusive; / = not tested or not shown; ! = a repeat was not active; [ ] = dose if it differs, or a comment. This is a sample that favours compounds with a hit; in the whole collection about 0.52% have one here. Unless noted, the call rests on the fitted dose curve; in most records, active means well fitted curve in the direction sought with a large enough effect; inconclusive means small, poorly fitted or top-dose-only effect, or another doubt; inactive means no such curve, though single readings can be large; an effect the other way counts as inactive or inconclusive.

SMILES | RGS4 inh | USP2a block | GCN5L2 inh | uPA generation | Chronic BCR inh | Eya2 inh
COc1cccc(Cn2c(=O)c(-c3cn(C)c4ccccc34)nc3cnc(N4CCNCC4)nc32)c1 | / | / | . | / | / | /
CCOc1[nH]n(-c2ccccc2)c(=O)c1C=Nc1ccccc1 | . | . | . | 6.3µM | . | .
Cc1ccc(/C=C/C(=O)c2nc3ccccc3[nH]2)cc1 | . | . | . | . | 12.6µM | .
COc1ccc(C2=NS(=O)(=O)N(C)C(C(=O)Nc3cc(C)ccc3O)=C2)cc1OC | . | . | 35µM! | . | ? | .
COc1cccc(NC(CNS(=O)(=O)c2ccc(Cl)cc2)c2ccccc2)c1 (centres undefined) | . | / | . | / | / | /
COc1ccc(Br)cc1C(C[N+](=O)[O-])c1c(N)n(C)c(=O)n(C)c1=O (centres undefined) | . | . | . | 3.5µM | ? | .
CN(c1ccc(F)cc1)S(=O)(=O)N1CCCC(C(=O)NCCc2ccccc2)C1 (centres undefined) | . | / | . | / | / | /
CN1CC(O)C2=CC(=O)C(=O)C=C21 (centres undefined) | / | / | 14µM | / | / | /
O=C(O)c1cccc(-n2cccc2/C=C2/NC(=O)N(c3cccc(Cl)c3)C2=O)c1 | . | . | . | . | . | .
Cc1cc(C)cc(C(=O)N2CC(=O)Nc3ccccc32)c1 | . | . | . | . | ? | .
Cc1ccnc(NC(=O)Nc2cccc(F)c2)n1 | .[11.4 µM] | . | . | . | . | .
COc1cc(Cl)c(NC2=CC(=O)C(=O)c3ccccc32)c(OC)c1 | . | . | . | 3.2µM | . | .
O=C(NCCn1cc(SCc2ccc(F)cc2)c2ccccc21)c1c(F)cccc1F | . | . | . | 10µM | ? | .
CCc1cccc(NC(=O)Cn2c(=O)n(Cc3ccccc3)c(=O)c3c(C)c(C(=O)N(C)C)sc32)c1 | . | / | . | / | ? | /
COc1ccc(-c2cc(C3C4C=CCCC4(C)C(=O)N3Cc3ccccc3)ccc2F)cc1 (centres undefined) | . | / | / | / | / | /
COc1ccccc1NC(=O)C1=C(C)Nc2c(C(=O)Nc3cccc(C)c3)cnn2C1c1ccccc1C (centres undefined) | . | / | 28µM | / | / | /
CO/S(=N\S(=O)(=O)c1ccc(Cl)cc1)c1ccc([N+](=O)[O-])cc1 (centres undefined) | 12µM | / | . | / | / | .
Cc1ccc(S(=O)(=O)Nc2c(C)n(C)n(-c3ccccc3)c2=O)cc1C(=O)OC(C)C(=O)N(C)c1ccccc1 (centres undefined) | . | . | . | . | . | .
CN1CCN(Cc2c(O)ccc3cc(-c4ccc(Cl)cc4)c(=O)oc23)CC1 | . | / | ? | / | / | /
O=C(Cc1ccc(-n2c(=O)c3ccccc3n(Cc3ccc(F)cc3)c2=O)cc1)NCC1CCCO1 (centres undefined) | . | . | . | . | 8.2µM | .
CC(=O)Nc1nc(C)c(-c2csc(Nc3cccc(C(C)=O)c3)n2)s1 | . | . | . | 11.2µM | ? | .
Cc1ccc(NC(=O)/C=C/c2ccco2)cc1S(=O)(=O)N1CCCCCC1 | . | / | / | 0.89µM | / | /
O=C(/C=C\c1ccccc1OC(=O)c1ccccc1F)c1cc2ccccc2o1 | . | . | . | . | 13µM | .
CCOC(=O)Cn1cc(/C=C/[N+](=O)[O-])c2ccccc21 | ? | . | . | 10µM | ? | .
Cc1ccc(S(=O)(=O)c2ccc(C)cc2)cc1 | . | . | . | . | . | .
SMILES | RGS4 inh | USP2a block | GCN5L2 inh | uPA generation | Chronic BCR inh | Eya2 inh
N#Cc1ccc(N=c2ssnc2Cl)cc1 | ? | . | 10µM | . | . | .
CC(C)CCOC(=O)C[N+](C)(C)CCOC1CC2CCC1(C)C2(C)C (centres undefined) | . | . | . | 10µM | ? | .
CCOc1ccccc1N1CC(c2nc3ccccc3n2CCOc2ccccc2OC)CC1=O (centres undefined) | . | / | . | / | / | /
COc1cc2c(c(OC)c1OC)-c1c(cc3c(c1OC)OCO3)CC(C)C(C)C2 (centres undefined) | / | / | . | / | / | /
COc1ccc([C@@H]2CC(=O)c3c(O)cc(O)cc3O2)cc1O | . | . | . | . | . | .
CCCOC1(C(F)(F)F)NC(=O)N(c2ccc(Cl)cc2)C1=O (centres undefined) | . | / | . | / | / | /
Fc1ccc(N=c2ssnc2Cl)c(F)c1 | ? | . | 7.94µM | . | ? | .
COc1cccc(-c2nnc(SCC(=O)NCc3ccc4c(c3)OCO4)n2Cc2ccco2)c1 | . | . | 40µM | . | . | .
O=C(CCc1ccccc1)N[C@@H]1c2ccccc2CC[C@@H]1OCc1ccccc1 | . | . | . | . | . | .
COc1cc2c(c(OC)c1OC)-c1c(cc3c(c1O)OCO3)C[C@@H](C)[C@@H](C)C2 | . | . | . | 11µM | . | .
COc1cc(OC)c(C2=NOC(C(=O)NCc3cccnc3)C2)cc1Cl (centres undefined) | . | . | . | 10µM | . | .
Cc1ccc(C(=O)c2c3ccc([N+](=O)[O-])cc3[n+]([O-])n2CCCN)cc1 | . | . | . | 0.631µM | . | .
Fc1ccc(-c2cn3ccccc3n2)cc1 | . | . | . | 10µM | . | .
CC(=O)/C=C1\C(=O)N(C)c2ccccc21 | 19µM | / | ? | / | / | .
CN1CCN(C(=O)CCCN2C(=O)/C(=C/c3ccccc3)SC2=S)CC1 | . | . | . | . | ? | .
COC1[C@@H](OC)C[C@H](C)[C@@H](OC)C2=CC(=O)C=C(NC(=O)/C(C)=C/C=C\[C@H](OC)[C@@H](OC(N)=O)/C(C)=C/[C@@H]1C)C2=O (some centres undefined) | / | / | . | / | / | /
COc1ccc(OC)c(NC(=S)NCc2ccco2)c1 | . | / | / | . | / | /
O=C(O)CCCN1C(=O)/C(=C\C(Cl)=C\c2ccccc2)SC1=S | . | . | . | 5µM | ? | .
O=C1NC(=Nc2ccccc2)S/C1=C\C=C\c1ccco1 | ? | 5.62µM | ? | . | . | .
COc1ccc(CNC(=O)Cn2ccc3cc(S(=O)(=O)N4CCCCC4)ccc32)c(OC)c1 | . | / | . | / | / | /
O=C(O)c1cc(O)c2c(c1)[C@@H]([C@H]1c3cc(C(=O)O)cc(O)c3C(=O)c3c(O[C@@H]4O[C@H](CO)[C@@H](O)[C@H](O)[C@H]4O)cccc31)c1cccc(O[C@@H]3O[C@H](CO)[C@@H](O)[C@H](O)[C@H]3O)c1C2=O | . | 2µM | 0.63µM | . | ? | ?
COc1ccccc1NC(=O)C1=C(C)Nc2c(C(=O)Nc3cccc(C)c3)cnn2C1c1ccccc1Cl (centres undefined) | . | / | . | / | / | /
CC1Cc2ccccc2N1c1nc(C2CC2)nc2c1nnn2Cc1ccccc1 (centres undefined) | . | . | ? | . | . | .
CCCN(CCC)CCCNC(=O)c1cc2c(=O)n(CC)c3ccccc3c2s1 | . | . | . | . | . | .
COc1ccc(-c2cc3ccc(O)c(CN4CCCC(C)C4)c3oc2=O)cc1OC (centres undefined) | . | / | . | / | / | /
